In all, about 9,900 sequences were measured (“r (bound/input frequency ratio)”: median about 0.7, highest 2% from about 6.5 on). This excerpt belongs to a sample that is enriched for the highest values.
B1: ENSMUSG00000004113.145|Cacna1b (ssRNA)
RNA: GGGAGUUCUACAGUCCGACGAUCGCUUCGAUAUCCGCAUGCUAAAAUAGCACAUGUAUGUAGAGAUGCGCUCAAGGGCCUGCCUUUCACCUACACUGUCACCAUAACAGGGACCAAAUCUGGAGGAUGUCCUUGCUGUUGAUUCUGGUUUUCAGUCACAACACUUUCACUGUUUGUCAUUUCUAUGUAGUUGAUCUAGAAAAAGCAGAAAUCAAAACAGGAAAGGAAAUGUUUGUGUAACUUUAAAAAAAAAGUCAACAUGUAGGAAGGUCUCCAUUUUGCAUUGUUUCUGUGUCUUGUAUGCCUCUUGCGGUCGCACUAGUGUGGAAUUCUCGGGUGUCAAGG
B2: ENSMUSG00000031028.502|Tub|9:15;46:52 (ssRNA)
RNA: GGGAGUUCUACAGUCCGACGAUCGCUUCGAUAUCCGCAUGCUACAAGUAAGCACACACCCUCUGGGAAGACAGGAGUCGGAAGCCAAGCACACACGCAACAGUCUGGAAGAGAGCUUUUGGUAAUCAUACCGUCUUCAGUGACAAGGCAACAAUGCUGUAAAGUGGGUUUGUUUGGUUUUGUUUUUUCUUUCUCUUUUAUGGAAAUGGCAGGUCUAUUUGCCUCAAACGUUAUGUAGAAGUAGUUCUAAGUUUAACAAGCAAUAGAGAUGACUGCUUAGCUAGGAUCUGCAGGGAGCUCUGCUCUCUUGCGGUCGCACUAGUGUGGAAUUCUCGGGUGUCAAGG
B3: ENSMUSG00000031028.254|Tub|5:10 (ssRNA)
RNA: GGGAGUUCUACAGUCCGACGAUCGCUUCGAUAUCCGCAUGCUAUGCCACACACCCAUCUGUGAGAAGCUUCUUGGAGCUGAGACACCAGAGGGAAGCAAAGAGCAUUUAGACAUUGCUUUUUGCUUUGAAAUAGAUAUGUUUGGAAACGCUAAGUAGAAGUUUAAAAAGUAGAGUCAUGUAGAGUCAUGCUUUGAAUAUGUGGGUCAUGCUUUAGAUAUGAAGAGGCUAUGCAGGUAAGGAGGCUGGAUUGAUGUAAAUGGAAGUAGUACUUUAAGAAAGCUCUAGAUUUCCCAGGUUGGACACUCUUGCGGUCGCACUAGUGUGGAAUUCUCGGGUGUCAAGG
B4: ENSMUSG00000090935.680|Synj2bp|248:252 (ssRNA)
RNA: GGGAGUUCUACAGUCCGACGAUCGCUUCGAUAUCCGCAUGCUAUUGAGAUUCACCACUGUCAGGAGCUCUCUCUCUCUGCUUAGAAUCAUCCAGACAGCGGGCUGGUCAGCCCACAUUAAAUAAGAACAUGUGGGACUAGAAUUCAGUCAACAAUGACAUGUUUCAUCAGGUGGUUAAAAUGUACAGAUUCUGUUGGAAAUGUUCCAUGGUAUUUCAAUAGCCAGAAUGAAGAACUGGGCUAAGUCCAGAGCUCUGCUCUCUGAGCAUCUGCCCCAGAUACAGAGGCAGACAUACAAGUGGAACUCUUGCGGUCGCACUAGUGUGGAAUUCUCGGGUGUCAAGG
B5: ENSMUSG00000031028.416|Tub (ssRNA)
RNA: GGGAGUUCUACAGUCCGACGAUCGCUUCGAUAUCCGCAUGCUACUUGGCUGGGUAGCAAAUUGGUGAGAAGAGCAGCCUAGUCUGUAAGAGUGCAGGGCAGCUGGAACCUUAGGCAGCUCCUCUGUAUGCUACCGGCUCCACACCCUAACACUCUCCACCCUCUGCUCCAAACCAGUUCUUCUGCAGAGUGGUGAUGUUAGCUUCCCCAGCUCCUCUCCAAGUCUAGCUUUUUCUGUCCUUCUGGCUCCAAGGUGCUCUGUGUCUGUGUGUGUGUGUCUGUCUGUGUGUGUGUGUGUCGAGGACUCUUGCGGUCGCACUAGUGUGGAAUUCUCGGGUGUCAAGG
B6: ENSMUSG00000031028.419|Tub (ssRNA)
RNA: GGGAGUUCUACAGUCCGACGAUCGCUUCGAUAUCCGCAUGCUAUGGUGAGAAGAGCAGCCUAGUCUGUAAGAGUGCAGGGCAGCUGGAACCUUAGGCAGCUCCUCUGUAUGCUACCGGCUCCACACCCUAACACUCUCCACCCUCUGCUCCAAACCAGUUCUUCUGCAGAGUGGUGAUGUUAGCUUCCCCAGCUCCUCUCCAAGUCUAGCUUUUUCUGUCCUUCUGGCUCCAAGGUGCUCUGUGUCUGUGUGUGUGUGUCUGUCUGUGUGUGUGUGUGUCGAGGAAAGGGCAAUCUGCAAACACUCUUGCGGUCGCACUAGUGUGGAAUUCUCGGGUGUCAAGG
B7: ENSMUSG00000031028.420|Tub (ssRNA)
RNA: GGGAGUUCUACAGUCCGACGAUCGCUUCGAUAUCCGCAUGCUAGAAGAGCAGCCUAGUCUGUAAGAGUGCAGGGCAGCUGGAACCUUAGGCAGCUCCUCUGUAUGCUACCGGCUCCACACCCUAACACUCUCCACCCUCUGCUCCAAACCAGUUCUUCUGCAGAGUGGUGAUGUUAGCUUCCCCAGCUCCUCUCCAAGUCUAGCUUUUUCUGUCCUUCUGGCUCCAAGGUGCUCUGUGUCUGUGUGUGUGUGUCUGUCUGUGUGUGUGUGUGUCGAGGAAAGGGCAAUCUGCAAACAAUGAACCUCUUGCGGUCGCACUAGUGUGGAAUUCUCGGGUGUCAAGG
B8: ENSMUSG00000031028.419|Tub|64:68;198:202;204:216;222:236 (ssRNA)
RNA: GGGAGUUCUACAGUCCGACGAUCGCUUCGAUAUCCGCAUGCUAUGGUGAGAAGAGCAGCCUAGUCUGUAAGAGUGCAGGGCAGCUGGAACCUUAGGCAGCUCCUCUCAUACCUACCGGCUCCACACCCUAACACUCUCCACCCUCUGCUCCAAACCAGUUCUUCUGCAGAGUGGUGAUGUUAGCUUCCCCAGCUCCUCUCCAAGUCUAGCUUUUUCUGUCCUUCUGGCUCCAAGGUGCUCACACACACACACACACACACUGUCACACACACACACACACGAGGAAAGGGCAAUCUGCAAACACUCUUGCGGUCGCACUAGUGUGGAAUUCUCGGGUGUCAAGG
B9: ENSMUSG00000031028.421|Tub (ssRNA)
RNA: GGGAGUUCUACAGUCCGACGAUCGCUUCGAUAUCCGCAUGCUACAGCCUAGUCUGUAAGAGUGCAGGGCAGCUGGAACCUUAGGCAGCUCCUCUGUAUGCUACCGGCUCCACACCCUAACACUCUCCACCCUCUGCUCCAAACCAGUUCUUCUGCAGAGUGGUGAUGUUAGCUUCCCCAGCUCCUCUCCAAGUCUAGCUUUUUCUGUCCUUCUGGCUCCAAGGUGCUCUGUGUCUGUGUGUGUGUGUCUGUCUGUGUGUGUGUGUGUCGAGGAAAGGGCAAUCUGCAAACAAUGAACAGAAGUCUCUUGCGGUCGCACUAGUGUGGAAUUCUCGGGUGUCAAGG
B10: ENSMUSG00000031028.409|Tub (ssRNA)
RNA: GGGAGUUCUACAGUCCGACGAUCGCUUCGAUAUCCGCAUGCUAACAGGAAGAUCCCUUACCCCUCAUCCCCUCUUCUUUUUGGUCCUUGGCUGGGUAGCAAAUUGGUGAGAAGAGCAGCCUAGUCUGUAAGAGUGCAGGGCAGCUGGAACCUUAGGCAGCUCCUCUGUAUGCUACCGGCUCCACACCCUAACACUCUCCACCCUCUGCUCCAAACCAGUUCUUCUGCAGAGUGGUGAUGUUAGCUUCCCCAGCUCCUCUCCAAGUCUAGCUUUUUCUGUCCUUCUGGCUCCAAGGUGCUCUGUCUCUUGCGGUCGCACUAGUGUGGAAUUCUCGGGUGUCAAGG
B11: ENSMUSG00000031028.418|Tub (ssRNA)
RNA: GGGAGUUCUACAGUCCGACGAUCGCUUCGAUAUCCGCAUGCUAGCAAAUUGGUGAGAAGAGCAGCCUAGUCUGUAAGAGUGCAGGGCAGCUGGAACCUUAGGCAGCUCCUCUGUAUGCUACCGGCUCCACACCCUAACACUCUCCACCCUCUGCUCCAAACCAGUUCUUCUGCAGAGUGGUGAUGUUAGCUUCCCCAGCUCCUCUCCAAGUCUAGCUUUUUCUGUCCUUCUGGCUCCAAGGUGCUCUGUGUCUGUGUGUGUGUGUCUGUCUGUGUGUGUGUGUGUCGAGGAAAGGGCAAUCUGCUCUUGCGGUCGCACUAGUGUGGAAUUCUCGGGUGUCAAGG
B12: ENSMUSG00000031028.418|Tub|70:74;204:208;210:222;228:242 (ssRNA)
RNA: GGGAGUUCUACAGUCCGACGAUCGCUUCGAUAUCCGCAUGCUAGCAAAUUGGUGAGAAGAGCAGCCUAGUCUGUAAGAGUGCAGGGCAGCUGGAACCUUAGGCAGCUCCUCUCAUACCUACCGGCUCCACACCCUAACACUCUCCACCCUCUGCUCCAAACCAGUUCUUCUGCAGAGUGGUGAUGUUAGCUUCCCCAGCUCCUCUCCAAGUCUAGCUUUUUCUGUCCUUCUGGCUCCAAGGUGCUCACACACACACACACACACACUGUCACACACACACACACACGAGGAAAGGGCAAUCUGCUCUUGCGGUCGCACUAGUGUGGAAUUCUCGGGUGUCAAGG
B13: ENSMUSG00000031028.417|Tub (ssRNA)
RNA: GGGAGUUCUACAGUCCGACGAUCGCUUCGAUAUCCGCAUGCUAUGGGUAGCAAAUUGGUGAGAAGAGCAGCCUAGUCUGUAAGAGUGCAGGGCAGCUGGAACCUUAGGCAGCUCCUCUGUAUGCUACCGGCUCCACACCCUAACACUCUCCACCCUCUGCUCCAAACCAGUUCUUCUGCAGAGUGGUGAUGUUAGCUUCCCCAGCUCCUCUCCAAGUCUAGCUUUUUCUGUCCUUCUGGCUCCAAGGUGCUCUGUGUCUGUGUGUGUGUGUCUGUCUGUGUGUGUGUGUGUCGAGGAAAGGGCCUCUUGCGGUCGCACUAGUGUGGAAUUCUCGGGUGUCAAGG

molecular target: TDP-43 (Homo sapiens, UniProt Q13148 1-414); test: RNA Bind-n-Seq with designed 260-mer pool; 25 mM Tris-HCl, 150 mM KCl, 3 mM MgCl2, BSA (printed 500 mg/mL), 20 units/mL SUPERase IN; pH not stated; 500 nM RNA pool, 1 h, 4 C; TDP-43 5, 50, 500 nM; high values mean tight binding; settings: protein: recombinant; tags: SBP (GST cleaved off with PreScission; pGEX-GST-SBP)
Sequence (Q13148 whole entry): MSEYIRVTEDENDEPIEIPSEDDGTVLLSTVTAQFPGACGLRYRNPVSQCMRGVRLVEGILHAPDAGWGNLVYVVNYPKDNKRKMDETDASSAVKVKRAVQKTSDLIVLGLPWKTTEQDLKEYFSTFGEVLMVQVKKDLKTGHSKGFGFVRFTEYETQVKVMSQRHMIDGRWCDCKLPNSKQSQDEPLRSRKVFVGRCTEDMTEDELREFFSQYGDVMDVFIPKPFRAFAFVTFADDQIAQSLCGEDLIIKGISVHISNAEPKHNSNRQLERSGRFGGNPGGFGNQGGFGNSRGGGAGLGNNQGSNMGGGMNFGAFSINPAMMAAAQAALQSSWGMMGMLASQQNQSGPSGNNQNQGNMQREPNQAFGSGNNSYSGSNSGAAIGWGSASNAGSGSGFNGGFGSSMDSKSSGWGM
In short: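 Duplicate measurements used two independent batches of recombinant SBP-tagged TDP-43, which was captured on streptavidin beads at 5, 50 or 500 nM. The beads were incubated with 500 nM of an in vitro-transcribed 260-nt 3′ UTR oligo pool for 1 h at 4 °C in 25 mM Tris-HCl, 150 mM KCl, 3 mM MgCl2, BSA and SUPERase IN. After washing, biotin elution, reverse transcription, PCR amplification and sequencing, binding was expressed as R: each oligo's normalized read abundance in the bound sample over its abundance in input.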

Row | Binder | binding signal
1 | B1 | 0.241 R (bound/input frequency ratio)
2 | B2 | 0.277 R (bound/input frequency ratio)
3 | B3 | 1.12 R (bound/input frequency ratio)
4 | B4 | 0.197 R (bound/input frequency ratio)
5 | B5 | 6.14 R (bound/input frequency ratio)
6 | B6 | 5.95 R (bound/input frequency ratio)
7 | B7 | 7.33 R (bound/input frequency ratio)
8 | B8 | 3.42 R (bound/input frequency ratio)
9 | B9 | 5.82 R (bound/input frequency ratio)
10 | B10 | 0.927 R (bound/input frequency ratio)
11 | B11 | 7.04 R (bound/input frequency ratio)
12 | B12 | 3.24 R (bound/input frequency ratio)
13 | B13 | 6.83 R (bound/input frequency ratio)

Source: paper PMC12864922, “TDP-43 directly inhibits mRNA accumulation in neurites through modulation of mRNA stability”
